About 27,000 (9.3%) of roughly 290,000 compounds were called active. Shown is part of a subset that was picked to be rich in actives. A number with no mark means an inactive call. Rule as the data show it: active = inhibition mostly above about 28% (no sharp cut-off); inactive = mostly below about 43%.
experiment: A qHTS for Small Molecule Inhibitors of Shiga Toxin; conditions: Vero cells, Shiga toxin protein synthesis inhibition reporter; at 38.7 µM, hits give high values; also: 0% is about no effect

Compound	inhibition
COc1ccc(OC)c(NC(=O)CN(C)CCOc2ccc(Br)cc2)c1	-23.8%
Cc1cccc(N2CCN(C(C)C(=O)N3CCc4ccccc43)CC2)c1C (stereo not given)	12.5%
COc1ccc(C(O)(C2CCCCC2)C(CN2CCCC2)c2ccccc2)cc1 (stereo not given)	0.707%
O=C(COC(=O)c1cc2c(s1)CCCC2)NCc1ccccc1Cl	7.81%
Cc1cc(C)c2nc(N3CCC(C(=O)NCCN4CCOCC4)CC3)sc2c1	17.8%
O=C(N/N=C/c1c(O)n(C2CC2)c(=S)[nH]c1=O)c1ccccc1	84.6% (active)
O=C(COc1ccc2c(c1)CCC2)N1CCN(c2ccc(F)cc2)CC1	-11.3%
COc1ccccc1N1CCN(C(=O)CSc2nnc(-c3ccoc3C)o2)CC1	31.6%
CN(CC(=O)N1CCN(c2ccccc2)CC1)S(=O)(=O)c1cccs1	63.8% (active)
O=C(/C=C\c1ccc2c(c1)OCO2)NC1(C(=O)Nc2ccc3c(c2)OCCO3)CCCCC1	-4.85%
O=C(Cc1c(Cl)cccc1Cl)NC1CC1	-3.23%
CC1(C)Cc2c(sc(NC(=O)C(=O)NCC3CCCO3)c2C(=O)O)CO1 (stereo not given)	-2.38%
CCCc1cc(-c2nc(-c3ccc(C)cc3)cs2)ccn1	68% (active)
CCCn1c(C)cc(C(=O)COC(=O)c2c(C)nn(-c3ccccc3)c2C)c1C	37.3% (active)
O=C(Nc1ccccc1N1CCCCC1)c1cccc(F)c1	16.3%
COC(=O)c1[nH]c2ccc(Br)cc2c1NC(=O)Oc1ccccc1	51.9% (active)
COc1ccc(CCCc2nnc(SCc3nc4ccccc4c(=O)[nH]3)n2C)cc1	-10.2%
Cc1c(CC(=O)NCC(=O)NCC(=O)O)c(=O)oc2cc3oc4c(c3cc12)CCCC4	2.91%
Cc1c(C)c(C)c(S(=O)(=O)NCCc2ccccn2)c(C)c1C	-12.6%
Cc1cc(C(=O)N/N=C/c2ccccc2[N+](=O)[O-])c(C)o1	72.5% (active)

Compound	inhibition
CCOc1cc(C2/C(=C(/O)c3ccc(S(=O)(=O)N4CCCCC4)cc3)C(=O)C(=O)N2CCOC)ccc1O (stereo not given)	-10.6%
Clc1cccc(N=C2NN=C(c3ccc4c(c3)OCCO4)CS2)c1	95.2% (active)
Cc1ccc(-c2cc(N)on2)cc1	108% (active)
C/C(=N\NS(=O)(=O)c1ccc(Br)cc1)c1cccs1	-4.11%
O=C(NCCc1cccc(F)c1)C1CCCN(c2nc3ccccc3s2)C1 (stereo not given)	-11.7%
CCCCn1c(SCC(=O)N2CCOCC2)nc2c1c(=O)n(C)c(=O)n2C	-5.05%
Cc1nc2cc3c(cc2s1)OCO3	13.4%
CS(=O)(=O)N(CC(=O)N1CCN(Cc2ccccc2)CC1)c1ccc2c(c1)OCCO2	-18.5%
O=C(CN1CCN(c2cccc(Cl)c2)CC1)Nc1ccc(S(=O)(=O)N2CCOCC2)cc1	-9.51%
COc1ccc(Cc2n[nH]c(=S)n2NC(=O)Nc2ccc(C)cc2)cc1	63.4% (active)
COc1ccc(OC)c(NC(=O)CSc2nc(-c3ccccc3)cc(=O)[nH]2)c1	-4.35%
CC1CCN(CC(=O)Nc2nccs2)CC1	-4.28%
Clc1ccc(-c2nnc(SCc3nc4ccccc4s3)o2)cc1	61.6% (active)
Cc1ccc2[nH]c(=O)c(CC(=O)O)c(-c3ccccc3)c2c1	1.65%
Cc1cc(=O)oc2c(C)c(OC(C)C(=O)NC3CCN(Cc4ccccc4)CC3)ccc12 (stereo not given)	-5.37%
CCOC(=O)C1CCN(C(=O)C2CCCN(S(=O)(=O)c3ccc(OC)c(Cl)c3)C2)CC1 (stereo not given)	-2.72%
Cc1c(C(=O)N2CCCc3ccccc32)sc2nc(-c3ccccc3)cn12	21.5%
Cc1ccccc1OCC(=O)N(Cc1cccc(F)c1)C1CCS(=O)(=O)C1 (stereo not given)	10.7%
COc1cccc(CSc2nc3nc(C)cc(C)n3n2)c1	-3.55%
CC(NC(=O)c1cc(-c2ccccc2)on1)c1ccccc1 (stereo not given)	0.984%

Compound	inhibition
O=C(Nc1ccccc1F)c1ccccc1-c1ccccc1	7.36%
Cc1cccc(NS(=O)(=O)c2cc(Cl)ccc2Cl)n1	2.75%
Cc1nonc1C1CCCN1C(=O)c1cc(COc2cccc(C(F)(F)F)c2)on1 (stereo not given)	23.7%
CCN(CC)c1ccc(/C=N/NC(=O)c2cnccn2)c(O)c1	62.2% (active)
Fc1ccc(-c2ccc(NCCN3CCOCC3)nn2)cc1	51.7% (active)
O=C(NCCc1ccc2c(c1)OCCO2)c1cc2ccccc2o1	5.6%
COc1ccc(Nc2ncnc3ccc(OC)cc23)cc1	-8.31%
O=C(Cc1ccccc1Cl)N1CCOCC1	-11.4%
O=C(c1cccc(C(=O)N2CCN(c3ccc(F)cc3)CC2)c1)N1CCN(c2ccc(F)cc2)CC1	-8.51%
COc1cccc(CNC(=O)COc2cc(O)c3c(c2)OC(C)(C)CC3=O)c1	7.09%
COc1ccc(CN2CCc3nc(Nc4ccccc4)ncc3C2)c(OC)c1OC	3.91%
CC(Nc1nc(C(F)(F)F)nc2ccccc12)c1cccs1 (stereo not given)	29.3%
COCCNC(=O)c1ccc2c(c1)ncn2-c1ccc(C)c(Cl)c1	19.9%
O=C(Cn1c(-c2cncs2)nc2ccccc21)NC1CCCC1	-2.75%
O=C(c1cccc([N+](=O)[O-])c1)N1CCN(Cc2ccccc2)CC1	-0.104%
Cc1cccc(C(=O)N2CCCN(C(=O)c3cccc(C)c3)CC2)c1	19.1%
CC1CCN(CCC(=O)Nc2ccccc2)CC1	-4.96%
O=C(Nc1ccc2c(c1)OCCO2)C1CCCN(c2ncccn2)C1 (stereo not given)	66.6% (active)
CCc1nn(CCCC(=O)NC(C)c2ccccc2)c(=O)c2cc3occc3n12 (stereo not given)	11.1%
COc1ccc(NS(=O)(=O)c2cc(C(=O)Nc3ccccc3C(=O)O)ccc2C)cc1	-9.69%

Reference: PubChem BioAssay AID2315 (National Center for Advancing Translational Sciences (NCATS), 2010)
